# Measured values: article PMC12820563, “FoxP3 forms a head-to-head dimer in vivo and stabilizes its multimerization on adjacent microsatellites”
# The full ranking holds about 16,000 sequences; the median of “rpm ratio (pull-down/input)” is about 0.94, and the highest 2% start at about 1.7. Many of the other results were omitted from the sample, so the highest values are more common in it than they were.
# Biological target: T1, MBP-FoxP1dN (Mus musculus, UniProt P58462 326-579)
# T1 sequence: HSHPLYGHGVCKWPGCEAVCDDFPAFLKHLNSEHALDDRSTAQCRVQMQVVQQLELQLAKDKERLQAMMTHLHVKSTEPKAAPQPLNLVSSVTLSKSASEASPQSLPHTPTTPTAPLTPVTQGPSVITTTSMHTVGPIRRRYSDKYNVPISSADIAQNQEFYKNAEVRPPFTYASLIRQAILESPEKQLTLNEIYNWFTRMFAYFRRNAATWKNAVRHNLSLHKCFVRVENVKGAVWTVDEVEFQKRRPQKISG
# Assay: PD-seq (MBP pull-down with sequencing); 20 mM Tris-HCl pH 7.5, 100 mM NaCl, 1.5 mM MgCl2, 0.4 uM protein, 0.1 uM dsDNA library, 30 min, room temperature, amylose pull-down; high values mean tight binding
# Settings: protein: recombinant; tags: His6-MBP; chain copies: 2; dsDNA, one strand shown
# Summary of the method: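 Binding is reads-per-million enrichment of pull-down over input, with replicates pooled. It comes from 30 min room-temperature incubation in Tris pH 7.5 buffer with NaCl and MgCl2 of 0.4 µM His6-MBP-tagged, N-terminally truncated mouse FoxP3 or FoxP1 fragment from E. coli with 0.1 µM Klenow-filled degenerate double-stranded DNA library, followed by amylose resin capture, three washes and Illumina sequencing of the released DNA.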
row,Sequence,binding signal
1,GATGATTGTTCTCCCAGCTGATGAATTATAATTATCGAGTAAACAAATTTTCCTAATCTTTCTGTTCAAGCGCCATCTAC,1.37 RPM ratio (pull-down/input)
2,GATGATTGTTCTCCCAGCTGATGAATTATTGACATCGAGTAAACAAATTTTCCTAATCTTTCTGTTCAAGCGCCATCTAC,2 RPM ratio (pull-down/input)
3,GATGATTGTTCTCCCAGCTGATGAATTACCGCGATCGAGTAAACAAATTTTCCTAATCTTTCTGTTCAAGCGCCATCTAC,0.929 RPM ratio (pull-down/input)
4,GATGATTGTTCTCCCAGCTGATGAATTATTAGTATCGAGTAAACAAATTTTCCTAATCTTTCTGTTCAAGCGCCATCTAC,1.46 RPM ratio (pull-down/input)
5,GATGATTGTTCTCCCAGCTGATGAATTTATTTGGTCGAGTAAACAAATTTTCCTAATCTTTCTGTTCAAGCGCCATCTAC,1.59 RPM ratio (pull-down/input)
6,GATGATTGTTCTCCCAGCTGATGAATTTTTTGTCTCGAGTAAACAAATTTTCCTAATCTTTCTGTTCAAGCGCCATCTAC,0.905 RPM ratio (pull-down/input)
7,GATGATTGTTCTCCCAGCTGATGAATTGTATTTTTCGAGTAAACAAATTTTCCTAATCTTTCTGTTCAAGCGCCATCTAC,1.8 RPM ratio (pull-down/input)
8,GATGATTGTTCTCCCAGCTGATGAATTTGCGGACTCGAGTAAACAAATTTTCCTAATCTTTCTGTTCAAGCGCCATCTAC,0.882 RPM ratio (pull-down/input)
9,GATGATTGTTCTCCCAGCTGATGAATTATTAGATTCGAGTAAACAAATTTTCCTAATCTTTCTGTTCAAGCGCCATCTAC,1.08 RPM ratio (pull-down/input)
10,GATGATTGTTCTCCCAGCTGATGAATTACTACAATCGAGTAAACAAATTTTCCTAATCTTTCTGTTCAAGCGCCATCTAC,1.55 RPM ratio (pull-down/input)
11,GATGATTGTTCTCCCAGCTGATGAATTTTGAGAATCGAGTAAACAAATTTTCCTAATCTTTCTGTTCAAGCGCCATCTAC,0.914 RPM ratio (pull-down/input)
12,GATGATTGTTCTCCCAGCTGATGAATTACGATAGTCGAGTAAACAAATTTTCCTAATCTTTCTGTTCAAGCGCCATCTAC,1.01 RPM ratio (pull-down/input)
13,GATGATTGTTCTCCCAGCTGATGAATTTATTCTTTCGAGTAAACAAATTTTCCTAATCTTTCTGTTCAAGCGCCATCTAC,1.34 RPM ratio (pull-down/input)
14,GATGATTGTTCTCCCAGCTGATGAATTAATGATGTCGAGTAAACAAATTTTCCTAATCTTTCTGTTCAAGCGCCATCTAC,1.2 RPM ratio (pull-down/input)
15,GATGATTGTTCTCCCAGCTGATGAATTTCTGTGATCGAGTAAACAAATTTTCCTAATCTTTCTGTTCAAGCGCCATCTAC,1.02 RPM ratio (pull-down/input)
16,GATGATTGTTCTCCCAGCTGATGAATTGACATCCTCGAGTAAACAAATTTTCCTAATCTTTCTGTTCAAGCGCCATCTAC,1.19 RPM ratio (pull-down/input)
17,GATGATTGTTCTCCCAGCTGATGAATTTACACAATCGAGTAAACAAATTTTCCTAATCTTTCTGTTCAAGCGCCATCTAC,1.87 RPM ratio (pull-down/input)
18,GATGATTGTTCTCCCAGCTGATGAATTGATTTGATCGAGTAAACAAATTTTCCTAATCTTTCTGTTCAAGCGCCATCTAC,1.07 RPM ratio (pull-down/input)
19,GATGATTGTTCTCCCAGCTGATGAATTCATTGCATCGAGTAAACAAATTTTCCTAATCTTTCTGTTCAAGCGCCATCTAC,1.24 RPM ratio (pull-down/input)
20,GATGATTGTTCTCCCAGCTGATGAATTATAATCTTCGAGTAAACAAATTTTCCTAATCTTTCTGTTCAAGCGCCATCTAC,0.909 RPM ratio (pull-down/input)
21,GATGATTGTTCTCCCAGCTGATGAATTGTGTATCTCGAGTAAACAAATTTTCCTAATCTTTCTGTTCAAGCGCCATCTAC,1.67 RPM ratio (pull-down/input)

row,Sequence,binding signal
1,GATGATTGTTCTCCCAGCTGATGAATTGCCTATGTCGAGTAAACAAATTTTCCTAATCTTTCTGTTCAAGCGCCATCTAC,0.918 RPM ratio (pull-down/input)
2,GATGATTGTTCTCCCAGCTGATGAATTAAATATTTCGAGTAAACAAATTTTCCTAATCTTTCTGTTCAAGCGCCATCTAC,1.14 RPM ratio (pull-down/input)
3,GATGATTGTTCTCCCAGCTGATGAATTGGCTATATCGAGTAAACAAATTTTCCTAATCTTTCTGTTCAAGCGCCATCTAC,0.923 RPM ratio (pull-down/input)
4,GATGATTGTTCTCCCAGCTGATGAATTTATCAAATCGAGTAAACAAATTTTCCTAATCTTTCTGTTCAAGCGCCATCTAC,1.28 RPM ratio (pull-down/input)
5,GATGATTGTTCTCCCAGCTGATGAATTTGCAAAATCGAGTAAACAAATTTTCCTAATCTTTCTGTTCAAGCGCCATCTAC,1.13 RPM ratio (pull-down/input)
6,GATGATTGTTCTCCCAGCTGATGAATTCTTTTTATCGAGTAAACAAATTTTCCTAATCTTTCTGTTCAAGCGCCATCTAC,1 RPM ratio (pull-down/input)
7,GATGATTGTTCTCCCAGCTGATGAATTGTACACATCGAGTAAACAAATTTTCCTAATCTTTCTGTTCAAGCGCCATCTAC,2.11 RPM ratio (pull-down/input)
8,GATGATTGTTCTCCCAGCTGATGAATTATTTATCTCGAGTAAACAAATTTTCCTAATCTTTCTGTTCAAGCGCCATCTAC,1.76 RPM ratio (pull-down/input)
9,GATGATTGTTCTCCCAGCTGATGAATTTTGGTTATCGAGTAAACAAATTTTCCTAATCTTTCTGTTCAAGCGCCATCTAC,1.17 RPM ratio (pull-down/input)
10,GATGATTGTTCTCCCAGCTGATGAATTATTTAAATCGAGTAAACAAATTTTCCTAATCTTTCTGTTCAAGCGCCATCTAC,1.24 RPM ratio (pull-down/input)
11,GATGATTGTTCTCCCAGCTGATGAATTGCTTCCTTCGAGTAAACAAATTTTCCTAATCTTTCTGTTCAAGCGCCATCTAC,1.06 RPM ratio (pull-down/input)
12,GATGATTGTTCTCCCAGCTGATGAATTGACCTCCTCGAGTAAACAAATTTTCCTAATCTTTCTGTTCAAGCGCCATCTAC,0.877 RPM ratio (pull-down/input)
13,GATGATTGTTCTCCCAGCTGATGAATTAAAACATTCGAGTAAACAAATTTTCCTAATCTTTCTGTTCAAGCGCCATCTAC,1.4 RPM ratio (pull-down/input)
14,GATGATTGTTCTCCCAGCTGATGAATTGTCTCCATCGAGTAAACAAATTTTCCTAATCTTTCTGTTCAAGCGCCATCTAC,1.11 RPM ratio (pull-down/input)
15,GATGATTGTTCTCCCAGCTGATGAATTCATGTTTTCGAGTAAACAAATTTTCCTAATCTTTCTGTTCAAGCGCCATCTAC,2.2 RPM ratio (pull-down/input)
16,GATGATTGTTCTCCCAGCTGATGAATTGCAAACATCGAGTAAACAAATTTTCCTAATCTTTCTGTTCAAGCGCCATCTAC,2.29 RPM ratio (pull-down/input)
17,GATGATTGTTCTCCCAGCTGATGAATTATTATTGTCGAGTAAACAAATTTTCCTAATCTTTCTGTTCAAGCGCCATCTAC,3.2 RPM ratio (pull-down/input)
18,GATGATTGTTCTCCCAGCTGATGAATTGTTTCTGTCGAGTAAACAAATTTTCCTAATCTTTCTGTTCAAGCGCCATCTAC,1.25 RPM ratio (pull-down/input)
19,GATGATTGTTCTCCCAGCTGATGAATTGATATTGTCGAGTAAACAAATTTTCCTAATCTTTCTGTTCAAGCGCCATCTAC,2.35 RPM ratio (pull-down/input)
20,GATGATTGTTCTCCCAGCTGATGAATTTTCAACATCGAGTAAACAAATTTTCCTAATCTTTCTGTTCAAGCGCCATCTAC,1.14 RPM ratio (pull-down/input)
